Source: PubChem BioAssay AID602350 (Broad Institute, 2012)
Potency and affinity values are given separately. Active and inactive are the calls of the source.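 The calls were made as follows: active = absorbance falls by 30% or more versus neutral controls, with a potency fitted within twice the top valid dose; inconclusive = no clear call, values can overlap the other calls; inactive = change opposite to expected direction, plus the rest.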

target: Protein disulfide-isomerase (Homo sapiens) (UniProt P07237); test: inhibition of PDI-driven insulin aggregation – biochemical, turbidity, absorbance, cherry-picked samples, dose response (AID 602350); conditions: recombinant PDI insulin aggregation, absorbance 650 nm, 90 min; series mostly up to 19.5 µM
Sequence (P07237 whole entry, looked up): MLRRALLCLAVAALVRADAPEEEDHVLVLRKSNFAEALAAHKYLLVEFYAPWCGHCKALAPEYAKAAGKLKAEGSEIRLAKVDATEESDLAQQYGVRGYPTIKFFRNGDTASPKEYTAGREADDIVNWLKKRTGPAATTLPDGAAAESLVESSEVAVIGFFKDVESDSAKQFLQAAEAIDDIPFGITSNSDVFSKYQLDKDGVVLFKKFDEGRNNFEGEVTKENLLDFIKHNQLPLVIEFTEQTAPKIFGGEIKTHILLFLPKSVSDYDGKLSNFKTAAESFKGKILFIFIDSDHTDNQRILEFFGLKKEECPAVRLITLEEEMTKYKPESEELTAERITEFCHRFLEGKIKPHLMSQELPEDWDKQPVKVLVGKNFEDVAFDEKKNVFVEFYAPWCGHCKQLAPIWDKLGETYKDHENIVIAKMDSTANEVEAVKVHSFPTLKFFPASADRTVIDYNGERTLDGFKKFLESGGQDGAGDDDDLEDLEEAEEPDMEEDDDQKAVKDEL

outcome, inactive:
CSc1cccc(NC(=O)CN(C)S(=O)(=O)c2ccc(F)cc2)c1
COc1ccc(/C(C)=N/NC(=O)CNC(=O)c2cccs2)cc1
CCOC(=O)Oc1c(OC)cc(C(=O)O[C@@H]2C[C@@H]3CN4CCc5c([nH]c6cc(OC)ccc56)[C@H]4C[C@@H]3[C@H](C(=O)OC)[C@H]2OC)cc1OC
O=c1cc(CSc2nnnn2-c2ccc(O)cc2)nc2sccn12
COc1ccccc1NC(=O)c1ccc(NC(=O)COC(=O)c2cccnc2Cl)cc1
COc1cccc(/C=N/NC(=O)CNC(=O)C(c2ccccc2)c2ccccc2)c1O
COc1ccc(CN(C)C[C@@H]2Oc3c(NS(C)(=O)=O)cccc3C(=O)N([C@H](C)CO)C[C@H]2C)cc1
CN(C)S(=O)(=O)c1ccc(C(=O)Nc2ccc3nc(N4CCOCC4)sc3c2)cc1
Cc1ccc(N2CC(C(=O)N3CCCCCC3)CC2=O)cc1 (centres undefined)
COc1ccc(C2c3ccc(O)cc3Oc3ncn(CCCO)c(=N)c32)cc1 (centres undefined)
CC12CCC3c4ccc(O)cc4CCC3C1CCC2=O (centres undefined)
CC(C)N1CCCC(C)(C(=O)Nc2nc3ccccc3n2C)C1 (centres undefined)
N#Cc1c(NCCCO)nc(-c2ccco2)c2c1CCCC2
Cc1cc(C(=O)Cn2nnc3ccccc3c2=O)c(C)n1-c1ccccc1F
COc1cccc(-n2ccnc2SCC(=O)Nc2cc(OC)ccc2OC)c1
CCC(=O)Nc1ccc(-c2cc3ccccc3oc2=O)cc1
CCOc1ccc(NC(=O)CN(C)C(=O)c2cc(C)nc3ccccc23)cc1OCC
COc1cccc(NC(=O)CN(C)C(=O)/C=C/c2cc(OC)ccc2OC)c1
O=C(CNC(=O)c1n[nH]c2ccccc12)Nc1cc(Cl)ccc1Cl
CC1CCc2sc(C(=O)N/N=C/C3CCCCC3)cc2C1 (centres undefined)
CC(=O)Nc1cccc(NC(=O)CCc2ccccc2)c1
Cn1nnnc1SCC(=O)Nc1cc(C(F)(F)F)ccc1N1CCOCC1
CCCCNC(=O)CCn1c(=O)c2ccccc2n(CC(=O)Nc2ccccc2OCC)c1=O
COC(=O)c1ccc(COC(=O)CSCC(=O)Nc2ccc(C)cc2C)cc1
O=C(Nc1cccc(S(=O)(=O)Nc2ccc(SC(F)F)cc2)c1)C1CCC1
C=CCn1c(C(CCCC)CC(O)COCC(C)C)n[nH]c1=S (centres undefined)
COc1ccc(C[C@@H]2CN3C(=NC[C@@H]3Cc3ccc(O)cc3)N2C[C@H](C)NC(=O)CCC2CCCCC2)cc1
C[C@@H]1CN([C@H](C)CO)C(=O)c2cc(NC(=O)Cc3cn(C)c4ccccc34)ccc2O[C@@H]1CN(C)S(=O)(=O)c1ccc(F)cc1
Cc1ccc(N2CC(C(=O)Nc3nc4ccc(S(C)(=O)=O)cc4s3)CC2=O)cc1 (centres undefined)
Cc1ccc2c(c1)Oc1ccc(NC(=O)CCl)cc1C(=O)N2
Cc1cc(NC(=O)CSc2[nH]c(=O)cc(C(F)(F)F)c2C#N)no1
CCOC(=O)C(C)c1n[nH]c(=O)c2ccccc12 (centres undefined)
Cc1cc(C)cc(CC(=O)N2CCC2(C)C(=O)NS(=O)(=O)c2ccc(Br)cc2)c1 (centres undefined)
C[C@@H]1CN([C@@H](C)CO)C(=O)Cc2cc(NC(=O)Nc3ccccc3)ccc2O[C@H]1CN(C)Cc1ccccc1
Cc1noc(C)c1S(=O)(=O)Nc1ccc2c(c1)CC(=O)N([C@@H](C)CO)C[C@@H](C)[C@@H](CN(C)S(=O)(=O)c1ccc(F)cc1)O2
CC(=O)N1CCC(C(=O)NCCOc2cccc(C)c2)CC1
O=C(c1cc([N+](=O)[O-])ccc1N1CCOCC1)N1CCN(c2ccc([N+](=O)[O-])cc2)CC1
CC(C)c1ccc(Nc2nc(CC(=O)O)cs2)cc1
C[C@H](CO)N1C[C@H](C)[C@@H](CN(C)Cc2ccccc2)Oc2ccc(NC(=O)Nc3ccccc3)cc2CC1=O
